Assays:
Assay in all cases: log2 ratio of Biotin-Ahx-Ub-VS probe labelling (fragment/DMSO); higher = less target engagement (more negative = stronger competition), active = hit call of the paper (q ≤ 0.05, log2 ratio ≤ -1)
Conditions in all cases: compound concentration: 200 uM; treatment time: 3 h
USP16 = USP16 (UniProt Q9Y5T5)
Procedure, shortened: (§1)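 Global-median-normalised Spectronaut label-free quantities were compared by unpaired t-test, and values are average log2 ratios of fragment over vehicle. Only proteins with ≥2 unique peptides were used. HEK293T lysate (495 µg per sample) was treated in triplicate with fragment at 200 µM or vehicle for 3 h and then with Biotin-Ahx-Ub-VS at 0.5 µM final for 1 h. Labelled DUBs were then NeutrAvidin-enriched, digested with LysC and trypsin, and run by diaPASEF LC-MS/MS.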

USP19 = target: T1, USP19 (UniProt O94966)
T1 sequence (whole entry): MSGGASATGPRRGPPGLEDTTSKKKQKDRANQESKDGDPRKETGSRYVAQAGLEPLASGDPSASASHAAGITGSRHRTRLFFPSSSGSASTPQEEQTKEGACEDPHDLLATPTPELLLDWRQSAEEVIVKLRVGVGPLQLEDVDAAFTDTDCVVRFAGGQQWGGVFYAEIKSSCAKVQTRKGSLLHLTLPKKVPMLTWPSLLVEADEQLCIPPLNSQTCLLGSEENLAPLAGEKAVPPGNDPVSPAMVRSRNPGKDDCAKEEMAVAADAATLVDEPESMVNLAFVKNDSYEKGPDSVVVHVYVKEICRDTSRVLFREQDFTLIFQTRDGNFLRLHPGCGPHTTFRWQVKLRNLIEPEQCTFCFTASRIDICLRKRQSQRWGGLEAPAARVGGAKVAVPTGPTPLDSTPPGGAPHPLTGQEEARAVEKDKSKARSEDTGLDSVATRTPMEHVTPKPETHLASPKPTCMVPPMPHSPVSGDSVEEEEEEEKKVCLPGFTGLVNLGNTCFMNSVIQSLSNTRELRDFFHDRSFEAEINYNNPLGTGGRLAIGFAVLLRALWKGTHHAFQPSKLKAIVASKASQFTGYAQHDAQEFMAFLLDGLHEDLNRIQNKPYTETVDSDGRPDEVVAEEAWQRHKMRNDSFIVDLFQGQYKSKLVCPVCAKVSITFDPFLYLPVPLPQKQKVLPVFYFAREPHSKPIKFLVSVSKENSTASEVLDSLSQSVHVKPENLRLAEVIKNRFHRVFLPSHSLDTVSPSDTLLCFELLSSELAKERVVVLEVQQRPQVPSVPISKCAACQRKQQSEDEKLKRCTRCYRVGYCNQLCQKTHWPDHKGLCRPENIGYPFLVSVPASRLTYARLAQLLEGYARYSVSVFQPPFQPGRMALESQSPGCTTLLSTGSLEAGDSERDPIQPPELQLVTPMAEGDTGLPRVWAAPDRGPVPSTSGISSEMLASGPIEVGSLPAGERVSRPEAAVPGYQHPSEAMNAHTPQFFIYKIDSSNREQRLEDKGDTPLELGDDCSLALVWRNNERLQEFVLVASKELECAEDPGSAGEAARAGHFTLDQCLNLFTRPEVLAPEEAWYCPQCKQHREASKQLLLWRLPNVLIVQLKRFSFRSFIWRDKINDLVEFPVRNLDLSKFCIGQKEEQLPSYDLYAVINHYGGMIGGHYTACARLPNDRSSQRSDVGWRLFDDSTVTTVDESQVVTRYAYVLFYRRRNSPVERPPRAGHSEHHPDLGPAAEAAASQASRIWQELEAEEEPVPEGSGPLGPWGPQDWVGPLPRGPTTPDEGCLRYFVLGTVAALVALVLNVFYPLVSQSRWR
Procedure, shortened: as §1

USP24 = USP24 (UniProt Q9UPU5)
Chain of USP24 (Q9UPU5 whole entry): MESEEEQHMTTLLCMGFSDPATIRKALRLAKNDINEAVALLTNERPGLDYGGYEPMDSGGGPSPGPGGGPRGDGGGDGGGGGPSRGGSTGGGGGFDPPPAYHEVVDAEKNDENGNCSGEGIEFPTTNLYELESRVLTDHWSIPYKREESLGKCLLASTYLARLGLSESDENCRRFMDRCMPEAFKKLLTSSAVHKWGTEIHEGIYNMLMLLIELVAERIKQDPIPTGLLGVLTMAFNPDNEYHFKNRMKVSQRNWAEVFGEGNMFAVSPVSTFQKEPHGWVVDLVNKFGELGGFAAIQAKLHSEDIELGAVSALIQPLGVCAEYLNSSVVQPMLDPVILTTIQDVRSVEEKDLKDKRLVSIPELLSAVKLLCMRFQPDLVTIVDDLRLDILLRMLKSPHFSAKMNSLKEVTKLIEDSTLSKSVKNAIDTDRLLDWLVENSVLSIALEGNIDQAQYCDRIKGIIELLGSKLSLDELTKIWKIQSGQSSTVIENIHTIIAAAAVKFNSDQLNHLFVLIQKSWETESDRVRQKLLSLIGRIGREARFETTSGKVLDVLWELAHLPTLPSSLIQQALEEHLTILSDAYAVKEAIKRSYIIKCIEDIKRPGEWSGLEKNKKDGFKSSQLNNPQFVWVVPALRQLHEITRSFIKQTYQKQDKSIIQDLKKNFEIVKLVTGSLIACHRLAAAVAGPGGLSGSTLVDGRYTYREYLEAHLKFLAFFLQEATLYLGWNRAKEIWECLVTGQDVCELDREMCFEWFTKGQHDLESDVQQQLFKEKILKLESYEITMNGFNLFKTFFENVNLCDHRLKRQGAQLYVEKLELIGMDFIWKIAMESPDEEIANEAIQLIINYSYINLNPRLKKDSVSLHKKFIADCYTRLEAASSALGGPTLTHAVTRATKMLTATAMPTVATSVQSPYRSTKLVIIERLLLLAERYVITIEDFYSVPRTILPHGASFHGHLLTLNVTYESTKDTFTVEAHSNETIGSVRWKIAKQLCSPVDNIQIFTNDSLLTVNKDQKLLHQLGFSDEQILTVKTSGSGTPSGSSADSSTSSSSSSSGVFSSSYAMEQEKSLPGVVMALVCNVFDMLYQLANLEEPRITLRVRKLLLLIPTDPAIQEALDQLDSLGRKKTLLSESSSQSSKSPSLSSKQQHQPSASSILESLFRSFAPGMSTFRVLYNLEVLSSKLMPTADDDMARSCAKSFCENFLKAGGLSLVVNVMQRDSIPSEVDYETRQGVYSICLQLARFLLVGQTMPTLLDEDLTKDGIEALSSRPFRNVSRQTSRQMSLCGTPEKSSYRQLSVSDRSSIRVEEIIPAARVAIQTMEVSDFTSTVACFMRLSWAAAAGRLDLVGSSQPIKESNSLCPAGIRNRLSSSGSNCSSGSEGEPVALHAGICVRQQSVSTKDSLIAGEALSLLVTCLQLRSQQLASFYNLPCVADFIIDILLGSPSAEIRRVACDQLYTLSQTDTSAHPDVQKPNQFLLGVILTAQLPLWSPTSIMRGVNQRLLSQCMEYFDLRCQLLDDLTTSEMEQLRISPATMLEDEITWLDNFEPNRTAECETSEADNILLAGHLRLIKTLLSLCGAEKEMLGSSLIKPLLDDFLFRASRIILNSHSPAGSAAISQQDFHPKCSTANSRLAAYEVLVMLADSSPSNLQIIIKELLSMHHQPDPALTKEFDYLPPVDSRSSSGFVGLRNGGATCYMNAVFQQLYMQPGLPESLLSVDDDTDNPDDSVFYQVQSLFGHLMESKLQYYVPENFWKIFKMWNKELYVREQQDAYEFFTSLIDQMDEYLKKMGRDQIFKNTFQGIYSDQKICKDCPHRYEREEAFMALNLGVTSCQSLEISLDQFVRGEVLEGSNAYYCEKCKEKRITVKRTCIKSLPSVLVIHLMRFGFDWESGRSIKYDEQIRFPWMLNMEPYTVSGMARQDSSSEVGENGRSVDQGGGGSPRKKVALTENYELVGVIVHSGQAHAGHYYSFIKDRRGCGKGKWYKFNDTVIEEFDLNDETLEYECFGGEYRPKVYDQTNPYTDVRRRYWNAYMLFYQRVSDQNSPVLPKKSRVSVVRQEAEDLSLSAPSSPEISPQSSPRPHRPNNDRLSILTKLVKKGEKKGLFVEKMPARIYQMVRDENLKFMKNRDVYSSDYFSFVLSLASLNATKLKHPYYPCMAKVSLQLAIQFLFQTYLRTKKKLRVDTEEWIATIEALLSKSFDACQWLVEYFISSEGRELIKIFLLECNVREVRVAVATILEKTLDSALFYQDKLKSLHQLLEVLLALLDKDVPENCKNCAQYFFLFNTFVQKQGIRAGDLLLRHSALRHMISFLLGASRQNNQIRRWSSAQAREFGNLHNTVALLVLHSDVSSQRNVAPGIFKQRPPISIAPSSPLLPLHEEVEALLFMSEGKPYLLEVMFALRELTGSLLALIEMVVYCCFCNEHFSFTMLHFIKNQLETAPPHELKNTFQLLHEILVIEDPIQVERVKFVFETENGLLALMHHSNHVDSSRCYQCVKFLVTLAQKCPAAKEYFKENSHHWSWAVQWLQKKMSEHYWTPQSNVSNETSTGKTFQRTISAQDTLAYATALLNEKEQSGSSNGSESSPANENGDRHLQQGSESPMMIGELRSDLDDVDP
Procedure, shortened: as §1

USP25 = target: T2, USP25 (UniProt Q9UHP3)
T2 sequence (whole entry): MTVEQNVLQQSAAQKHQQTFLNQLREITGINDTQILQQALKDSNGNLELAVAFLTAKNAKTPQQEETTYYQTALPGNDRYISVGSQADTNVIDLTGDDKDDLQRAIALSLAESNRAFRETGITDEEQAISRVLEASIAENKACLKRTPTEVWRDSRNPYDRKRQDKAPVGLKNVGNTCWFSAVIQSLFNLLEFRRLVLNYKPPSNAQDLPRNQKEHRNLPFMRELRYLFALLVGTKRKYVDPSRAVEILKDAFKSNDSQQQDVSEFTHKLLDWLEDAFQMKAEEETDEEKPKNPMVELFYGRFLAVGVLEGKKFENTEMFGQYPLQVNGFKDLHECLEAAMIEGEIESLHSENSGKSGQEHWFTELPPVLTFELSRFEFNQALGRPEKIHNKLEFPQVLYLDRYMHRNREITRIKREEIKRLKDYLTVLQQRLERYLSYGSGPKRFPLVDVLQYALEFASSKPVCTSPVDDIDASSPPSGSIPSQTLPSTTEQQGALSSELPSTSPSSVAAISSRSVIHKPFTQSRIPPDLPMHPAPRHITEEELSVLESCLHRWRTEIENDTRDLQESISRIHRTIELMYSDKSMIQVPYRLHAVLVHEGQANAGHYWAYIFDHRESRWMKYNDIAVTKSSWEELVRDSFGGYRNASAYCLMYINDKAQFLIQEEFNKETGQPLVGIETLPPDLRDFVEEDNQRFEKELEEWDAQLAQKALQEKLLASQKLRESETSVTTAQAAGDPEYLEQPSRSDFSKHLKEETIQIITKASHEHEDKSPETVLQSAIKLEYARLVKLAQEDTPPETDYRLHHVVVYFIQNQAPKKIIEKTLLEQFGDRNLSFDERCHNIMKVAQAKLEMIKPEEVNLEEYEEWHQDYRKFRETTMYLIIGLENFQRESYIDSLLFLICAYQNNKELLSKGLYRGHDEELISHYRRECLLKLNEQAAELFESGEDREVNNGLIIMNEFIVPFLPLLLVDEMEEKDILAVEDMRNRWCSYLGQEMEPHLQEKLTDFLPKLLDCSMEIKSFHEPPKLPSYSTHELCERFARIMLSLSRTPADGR
Procedure, shortened: as §1

USP28 = target: T3, USP28 (UniProt Q96RU2)
T3 sequence (whole entry): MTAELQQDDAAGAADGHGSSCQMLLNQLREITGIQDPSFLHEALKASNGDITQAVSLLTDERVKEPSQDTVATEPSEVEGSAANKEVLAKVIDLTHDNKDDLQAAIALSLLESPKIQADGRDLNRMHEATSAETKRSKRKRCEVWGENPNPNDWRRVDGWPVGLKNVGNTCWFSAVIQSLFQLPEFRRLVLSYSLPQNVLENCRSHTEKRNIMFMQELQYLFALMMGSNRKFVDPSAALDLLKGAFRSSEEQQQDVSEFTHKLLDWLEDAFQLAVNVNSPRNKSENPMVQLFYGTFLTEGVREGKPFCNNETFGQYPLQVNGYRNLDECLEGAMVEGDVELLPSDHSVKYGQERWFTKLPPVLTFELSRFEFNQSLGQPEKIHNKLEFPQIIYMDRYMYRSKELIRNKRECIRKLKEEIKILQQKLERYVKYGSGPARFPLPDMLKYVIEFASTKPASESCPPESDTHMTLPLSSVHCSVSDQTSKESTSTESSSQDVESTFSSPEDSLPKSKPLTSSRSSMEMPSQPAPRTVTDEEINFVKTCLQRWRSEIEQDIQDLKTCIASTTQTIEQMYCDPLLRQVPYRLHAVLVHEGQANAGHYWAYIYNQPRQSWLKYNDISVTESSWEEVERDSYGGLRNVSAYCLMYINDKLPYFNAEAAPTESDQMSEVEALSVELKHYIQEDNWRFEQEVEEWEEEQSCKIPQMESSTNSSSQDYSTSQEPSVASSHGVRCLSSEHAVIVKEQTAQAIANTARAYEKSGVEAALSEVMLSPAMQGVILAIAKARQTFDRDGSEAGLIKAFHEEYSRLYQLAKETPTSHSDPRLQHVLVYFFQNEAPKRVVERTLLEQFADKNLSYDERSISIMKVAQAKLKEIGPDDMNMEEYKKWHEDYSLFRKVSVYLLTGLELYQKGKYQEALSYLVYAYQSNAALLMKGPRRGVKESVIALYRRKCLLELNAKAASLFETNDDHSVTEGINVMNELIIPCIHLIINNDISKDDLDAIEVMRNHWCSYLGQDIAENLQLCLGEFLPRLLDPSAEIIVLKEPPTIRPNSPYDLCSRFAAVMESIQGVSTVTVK
Procedure, shortened: as §1

Measured: log2 ratio of Biotin-Ahx-Ub-VS probe labelling

Chain of USP16 (Q9Y5T5 whole entry, looked up, the tested form may be a part): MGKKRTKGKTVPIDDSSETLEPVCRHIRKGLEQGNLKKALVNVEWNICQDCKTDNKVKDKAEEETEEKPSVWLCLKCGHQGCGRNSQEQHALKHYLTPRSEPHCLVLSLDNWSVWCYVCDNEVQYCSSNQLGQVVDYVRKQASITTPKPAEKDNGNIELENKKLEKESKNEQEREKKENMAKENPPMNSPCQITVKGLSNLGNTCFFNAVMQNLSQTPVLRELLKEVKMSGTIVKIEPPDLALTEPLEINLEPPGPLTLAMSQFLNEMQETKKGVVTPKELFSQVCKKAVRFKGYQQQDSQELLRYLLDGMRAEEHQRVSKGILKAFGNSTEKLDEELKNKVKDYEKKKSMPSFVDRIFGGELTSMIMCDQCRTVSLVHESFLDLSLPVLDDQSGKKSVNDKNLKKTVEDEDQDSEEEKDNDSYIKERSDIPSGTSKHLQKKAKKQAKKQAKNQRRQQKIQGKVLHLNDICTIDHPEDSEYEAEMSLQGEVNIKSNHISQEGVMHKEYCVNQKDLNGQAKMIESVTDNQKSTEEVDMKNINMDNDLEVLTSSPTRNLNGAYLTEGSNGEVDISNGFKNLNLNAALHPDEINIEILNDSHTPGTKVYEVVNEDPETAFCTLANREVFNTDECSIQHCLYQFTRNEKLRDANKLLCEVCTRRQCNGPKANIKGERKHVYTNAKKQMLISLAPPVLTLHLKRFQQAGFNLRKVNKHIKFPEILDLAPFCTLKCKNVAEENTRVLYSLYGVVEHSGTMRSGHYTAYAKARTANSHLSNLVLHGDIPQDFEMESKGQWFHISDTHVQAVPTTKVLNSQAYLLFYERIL

O=C(CCl)NCCC1COCCO1 (stereo not given)
inactive: USP16 -0.519 | USP19 -0.207 | USP24 -0.21 | USP25 -0.158 | USP28 -0.225
